Rab9 promoter act – activates the Rab9 promoter; Huh7 Rab9 promoter-luciferase reporter, luminescence, 24 h; Potency, µM (doses to about 9.22 µM), for the others: top-dose activation, negative = inhibition, hits mostly activators; hit rate 2.8% among 320,000; note: % of control where 0% means no effect; nearly all actives have a fitted effect of over 60% in size
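Measured in stably transfected Huh7 cells bearing a Rab9 promoter–luciferase construct: 24 h compound treatment at 37 °C, followed by luminescence detection.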
p53 reactivation – restores transcriptional activity of mutant p53; H1299 p53-A138V BP100-luciferase reporter, luminescence, 24 h; Potency, µM (doses to about 92.2 µM), for inactives: top-dose activity change, positive = activation, actives largely listed as activators; hit rate 0.063% among 320,000; AID 504706; note: % of control where 0% means no effect; nearly all actives have a fitted effect of over 45% in size
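p53-null H1299 cells stably carrying temperature-sensitive p53-A138V and a BP100-luciferase reporter were pinned with compounds (4-point, 1:5 series) and held 24 hrs at 37 deg C. Luminescence was read 10 min after detection reagent.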
SMN2 splice up – enhancers of SMN2 splice variant expression | hit rate 2.8% among 210,000 | Potency, µM (titrated, usually from 46.1 µM), inactives show top-dose activity change, positive = activation, hits mostly activators | HEK293 SMN2-luciferase splicing reporter, luminescence, 30-36 h; note: % of control where 0% means no effect; nearly all actives have a fitted effect of over 55% in size
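qHTS luciferase splicing reporter: luminescence rises when SMN2 exon 7 is included in transfected HEK293 cells. Compound exposure lasted 30-36 h at 37C, with 4.5 mM final sodium butyrate as control, followed by a ONE-Glo read.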
FLuc counter – inhibits or activates purified firefly luciferase, miR-21 counter-screen | Potency, µM (highest dose often 57.5 µM), without a hit: at the highest dose activity change, negative = inhibition, usual class: inhibitors | hit rate 6.9% among 360,000 | P08659 | purified FLuc, Km substrates, luminescence inhibition;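 note: plate controls were vehicle for no effect and reference inhibitor for full effect; nearly all actives have a fitted effect of over 55% in size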
Target sequence (P08659 whole entry, looked up): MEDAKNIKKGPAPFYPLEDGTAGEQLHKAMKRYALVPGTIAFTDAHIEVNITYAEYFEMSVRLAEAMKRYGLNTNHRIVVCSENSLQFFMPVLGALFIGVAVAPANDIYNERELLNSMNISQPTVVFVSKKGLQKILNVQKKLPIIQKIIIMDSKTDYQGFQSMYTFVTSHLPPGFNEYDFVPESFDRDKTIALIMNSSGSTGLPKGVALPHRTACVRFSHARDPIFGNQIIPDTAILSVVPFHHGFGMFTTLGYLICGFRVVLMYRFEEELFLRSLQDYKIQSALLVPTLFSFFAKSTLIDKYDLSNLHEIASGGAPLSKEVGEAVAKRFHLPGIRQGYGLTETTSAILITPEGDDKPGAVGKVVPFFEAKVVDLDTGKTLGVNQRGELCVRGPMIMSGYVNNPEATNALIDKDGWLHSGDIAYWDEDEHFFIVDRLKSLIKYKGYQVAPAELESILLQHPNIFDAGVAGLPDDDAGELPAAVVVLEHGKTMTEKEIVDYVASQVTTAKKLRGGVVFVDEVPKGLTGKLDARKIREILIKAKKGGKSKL
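Purified P. pyralis luciferase, 10 nM final, with Km-level 10 uM D-luciferin and 10 uM ATP in 50 mM Tris acetate pH 7.5, 10 mM Mg acetate, 0.01% Tween-20, 0.05% BSA; 6-point qHTS titration about 60 µM downward; luminescence read.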
ELG1 genotoxic – genotoxicity induction in ELG1-luciferase HEK293T cells; HEK293T ELG1-luciferase reporter, luminescence, 16 h; Potency, µM (top dose mostly 46 µM), for inactives: top-dose activity change, positive = activation, usual class: activators; hit rate 1.3% among 330,000; note: % of control where 0% means no effect; nearly all actives have a fitted effect of over 60% in size
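16 hr compound incubation (37 °C, 5% CO2) of HEK293T cells carrying luciferase-tagged ELG1; luciferase then measured by ONE-Glo luminescence after 30 min at RT.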
NPC1 prom act – NPC1 promoter activation; Huh7 NPC1 promoter luciferase reporter, 24 h; Potency, µM (highest dose often 9.22 µM), for the others: top-dose activation, usual class: activators; hit rate 2.4% among 320,000; AID 485313; note: % of control where 0% means no effect; nearly all actives have a fitted effect of over 60% in size
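Luminescence read-out of NPC1 promoter-driven luciferase in stably transfected Huh7 cells; compounds delivered in DMSO and left 24 h at 37C, 5% CO2, qHTS titration format.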
Starred values were filed as active, the others as inactive; ? = inconclusive; . = not tested or not shown; [ ] = dose if it differs, or a comment. Shown are actives, neighbours in structure and some others; about 7.4% of the full set was active somewhere. Calls come from the whole dose curve; as a rule, active = well fitted curve in the direction sought with a large enough effect; inconclusive = small, poorly fitted or top-dose-only effect, or another doubt; inactive = no such curve, though single readings can be large; an effect the other way counts as inactive or inconclusive. Potency is the fitted concentration of half-maximal effect.

SMILES | Rab9 promoter act | p53 reactivation | SMN2 splice up | FLuc counter | ELG1 genotoxic | NPC1 prom act
O=C1N=C(N2CCCC2)S/C1=C\c1ccccc1 | 3.1% | 16.6% | -3.7% | -17.6% | 10.6% | -3.4%
C/C(=N\NC(=O)c1ccc(Cl)cc1)c1cccc(NC(=O)C(C)C)c1 | 10.9% | -0.8% | -7.5% | ? | 4.9% | 0.6%
CN1CCN(CC(=O)Nc2nc(-c3ccccc3)cs2)CC1 | -2.1% | -3.5% | -1.9% | -17.6% | 2.0% | -4.1%
N#Cc1c(N2CCCC(O)C2)nc(N)c2c(N)nc3c(c12)CC(=O)N3C12CC3CC(CC(C3)C1)C2 (centres undefined) | -10.9% | -9.0% | -85.0% | 5.36µM* | -8.2% | -2.9%
COCCNC(=O)COc1ccc(Br)cc1Cl | 26.6% | 7.1% | -6.7% | ? | ? | 22.0%
c1ccc(COc2ccc(Nc3ncnc4nc[nH]c34)cc2)cc1 | ? | ? | 0.1% | 10.7µM* | ? | ?
CCCN1CCC(=O)N([C@H](CSc2ccccc2)CC(C)C)CC1 | 3.16µM* | . | . | 21.3µM* | ? | 3.16µM*
CN(C)/C=C1\N=C(c2ccc(Cl)cc2Cl)OC1=O | 0.631µM* | 11.3% | -31.9% | ? | 9.2µM* | 1.12µM*
CCOC(=O)C1CCCN(S(=O)(=O)c2ccc(N3CCCCS3(=O)=O)cc2)C1 (centres undefined) | . | . | . | 0.6% | . | .
CCN=c1scc(-c2ccccc2)n1/N=C/c1ccccn1 | 0.562µM* | ? | 14.1µM* | 0.601µM* | ? | 0.355µM*
Cn1c(=O)c2c(nc(NCCc3ccccc3)n2Cc2ccc(F)cc2)n(C)c1=O | -19.8% | -10.0% | -4.2% | 4.3% | -17.7% | -9.2%
O=C1CCc2cc(NS(=O)(=O)c3ccccc3)cc3c2N1CC3 | -1.4% | 5.2% | . | -7.9% | 4.11µM* | -0.4%
O=C(Cc1ccccc1)Nc1c(C(=O)N2CCN(c3ccc(F)cc3)CC2)oc2ccccc12 | . | . | . | -1.2% | . | .
Cc1cc(C)n2ncc(C(=O)NCc3ccc(Cl)cc3)c2n1 | -1.5% | -5.8% | -16.9% | -0.6% | -0.6% | -4.1%
O=C(Cn1c(=O)n(-c2ccccc2Cl)c(=O)c2sc3ccccc3c21)N1CCCC1 | . | . | 8.2% | -4.5% | . | .
C=CCNC(=O)COc1ccc(Br)cc1Cl | ? | ? | ? | 16.9µM* | 13.7% | ?
CCOC(=O)N1CCC(NC(=O)CC2C(=O)NCCN2Cc2cccc(F)c2F)CC1 (centres undefined) | 16.8% | -12.4% | . | -0.1% | 1.3% | 0.7%
Cc1ccccc1NC(=O)NC1(C(=O)NCC2CCCO2)CCCCC1 (centres undefined) | -2.6% | 0.2% | . | 0.9% | 1.8% | -1.9%
Cc1ccc(NC(=O)CCNS(=O)(=O)c2cccs2)cc1F | -3.5% | 7.7% | 7.2% | -18.0% | 3.4% | 0.0%
Cn1c2ccccc2c2cnn(CC(=O)NCCCN3CCCCC3)c(=O)c21 | . | . | 0.4% | -1.5% | . | .
COc1cccc2cc(C(C)=O)oc12 | 0.0% | 1.7% | -0.8% | -11.2% | 2.2% | -0.5%
Cc1ccc(-n2c(C)nn(CCOc3ccccc3)c2=O)cc1 | 3.16µM* | -0.6% | 11.2µM* | ? | ? | ?
CC(=O)c1cnc2sccn2c1=O | 3.4% | -0.5% | -5.8% | -2.5% | 0.5% | -3.2%
O=C(CCN1C(=O)/C(=C\c2cccs2)SC1=S)Nc1ccc(C(=O)O)cc1 | -4.2% | 5.5% | . | 0.0% | 11.7% | -1.6%
COc1ccc(OC)c(NC(=O)c2cccc(NC(=O)c3ccccc3)c2)c1 | 18.7% | . | . | 16.9µM* | -2.7% | -1.2%
SMILES | Rab9 promoter act | p53 reactivation | SMN2 splice up | FLuc counter | ELG1 genotoxic | NPC1 prom act
CC(C)n1nnc(-c2ccc(OCc3ccccc3F)cc2)n1 | 1.58µM* | 8.4% | . | 6.01µM* | ? | 2.82µM*
Cc1cc(C)c(C#N)c(SCc2nc3ccccc3[nH]2)n1 | ? | 26.7% | 10µM* | ? | 23.1µM* | 17.2%
CCN1CCN(Cc2ccc(NC(=O)c3cc(NC(=O)c4ccc5n[nH]nc5c4)cc(OC)c3)cc2C(F)(F)F)CC1 | -2.8% | 0.2% | . | 2.69µM* | 3.3% | -6.8%
COc1cccc2cc(C(=O)N(Cc3ccccc3)CC3CCCO3)c(=O)oc12 (centres undefined) | 0.7% | -3.1% | 1.4% | -5.2% | 1.3% | 0.2%
Oc1c(C=Nc2ccccc2Cl)[nH]c2ccccc12 | 3.55µM* | ? | . | ? | ? | 2.82µM*
COCCCn1c(SCC(=O)n2c(C)c(C)c3ccccc32)nnc1-c1ccoc1C | 17.3% | 20.8% | -10.1% | 4.6% | 18.4µM* | 1.0%
C/C(=N\Nc1ccc(Cl)c(C(=O)O)c1)c1ccc2c(c1)OCO2 | 1.58µM* | -6.2% | 15.8µM* | 15.1µM* | ? | 2.24µM*
Cc1ccnc(NC(=O)CNC(=O)c2sc3ccccc3c2Cl)c1 | 27.9% | ? | . | 12µM* | 10.3µM* | 27.9%
O=Cc1ccc(OCc2ccc3ccccc3c2)cc1 | ? | ? | . | 5.36µM* | ? | 14.8%
O=C(CCC(=O)N1Cc2ccccc2Oc2ncccc21)NCc1cccc(Cl)c1 | . | . | . | -11.8% | . | .
COC(=O)C1=C(C)N(Cc2ccccc2)C(=NCC2CC2)N[C@H]1c1ccc(Br)cc1 | -12.4% | . | . | 1.4% | . | 0.0%
CC(C)CCNc1ncnc2c1cnn2-c1cccc(Cl)c1 | . | . | . | 16.9µM* | . | .
Cc1ccc(-c2cc(-c3ccccc3Cl)[nH]n2)c(O)c1 | ? | ? | 12.6µM* | -29.4%[2.3 µM] | ? | ?
COc1ccc(NC(=O)c2cc(-c3cccc(OC)c3)on2)cc1 | -5.9% | 2.2% | -37.7% | -6.2% | 6.2% | -3.2%
O=C(O)c1cc(N/N=C/c2ccc3c(c2)OCCO3)ccc1Cl | ? | . | 0.316µM* | 1.07µM* | 0.291µM* | ?
O=C1/C(=C/N(C(=O)c2ccco2)c2ccc(Cl)cc2)Sc2ccccc21 | ? | 28.2µM* | 14.1µM* | 0.135µM* | ? | ?
Cc1ccc(NC(=O)c2ccc3c(SCC(=O)O)c4c(nc3c2)CCCC4)c(Br)c1 | -3.5% | 5.3% | . | ? | -3.3% | -5.6%
COc1cc(/C=C2\NC(=S)NC2=O)ccc1OCc1cccc(C(=O)O)c1 | 17.4% | ? | . | 0.379µM* | 20.6µM* | 18.7%
CC[C@@]1([N+](=O)[O-])C[C@H]2C=C[C@@H]1C2 | . | . | -5.7%[9.22 µM] | . | . | .
Nc1ccc(N(CCO)CCO)cc1 | 14.4% | -6.5% | . | 3.9% | 0.9% | 0.5%
C/C=C/Cn1cccc(C(=O)Nc2ccc(OC)cc2)c1=O | ? | 10.3% | -20.8% | 23.9µM* | 7.8% | ?
Cc1ccc2oc(=O)n(Cc3ccccc3)c2c1 | 0.3% | . | . | 2.3% | 3.9% | -4.4%
Cc1ccc2[nH]cc(C(c3ccccc3)c3ccc(C)s3)c2c1 (centres undefined) | . | . | -29.6% | 5.9% | . | .
CC(=O)Nc1ccccc1NC(=O)c1ccc(C)cc1C | 0.5% | 11.7% | 6.1% | -7.7% | -2.1% | -2.3%
Cc1ccc(Nc2nnc(SC(C)C(=O)Nc3c(C)n(C)n(-c4ccccc4)c3=O)s2)cc1 (centres undefined) | 0.3% | 2.7% | 5.5% | 10.7µM* | -0.2% | -1.0%

From PubChem
